Drawing on PubChem BioAssay (NCI), this text covers growth for 40 compounds.

About 83,000 compounds went through this panel and 20% of them were active in at least one assay; those are over-represented in the sample as a whole.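 Results are percent growth after 48 hours of single-concentration exposure. 100 means growth as in untreated cells, lower positive values show inhibition; negative values down to -100 show cell death.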 Calls of active or inactive are those of the source.

This assay deals with SK-MEL-28 melanoma. In words: NCI-60 one-dose screen, 48 h (100 = growth as untreated, 0 = no growth, -100 = all killed). To be noted: 10 µM. The method, then:
Growth inhibition of the SK-MEL-28 human tumor cell line is measured as a screen for anti-cancer activity. Cells are grown in 96 well plates and exposed to the test compound for 48 hours. Compounds are tested at a single concentration, which is 10^-5 M for most compounds. The reported endpoint is percent growth (GI% or GIPRCNT), where numbers from 0 - 100% represent growth inhibition, and numbers from -100% - 0 represent cell death. For example, a value of 40 represents 60% growth inhibition. A value of 0 means no net growth occurred over the course of the experiment. A value of -40 indicates 40% of cells at the beginning of the experiment died by the end of the experiment. A value of -100 means all cells are dead at the end of the experiment.
NCI-60 Human Tumor Cell Lines Screen was performed using the standard one-dose NCI protocol, which is described in more detail at https://dtp.cancer.gov/discovery_development/nci-60/default.htm.
Compounds with GIPRCNT values below 10 were considered active. Activity score was based on GIPRCNT using the following formula: […]
Score is 0 for GIPRCNT values of 100 or above, 50 for GIPRCNT values of 0, and 100 for GIPRCNT values of -100.
For `CC[C@]12C=CCN3CC[C@@]4(c5ccc(OC)cc5N(C)[C@H]4[C@@](O)(C(=O)OC)[C@@H]1OC(=O)CCCC[P+](c1ccc(OC)cc1)(c1ccc(OC)cc1)c1ccc(OC)cc1)[C@@H]32`, the growth was -96.8% (active).
In the case of `COCCOCCOCCOc1ccc(-n2cc(-c3ccc(O[C@H]4O[C@@H]5OC6(C)CC[C@H]7[C@H](C)CC[C@@H]([C@H]4C)[C@@]57OO6)cc3)nn2)cc1`, the growth was 44.6% (inactive).
Next, `CC(C)C[C@H](NC(=O)CNC(=O)C[C@H]1O[C@@H]2OC3(C)CC[C@H]4[C@H](C)CC[C@@H]([C@H]1C)[C@@]24OO3)B(O)O`: -38.5% (active); `COC(=O)CCn1c(-c2ccc(-n3cc(-c4ccc(O[C@H]5O[C@@H]6OC7(C)CC[C@H]8[C@H](C)CC[C@@H]([C@H]5C)[C@@]68OO7)cc4)nn3)cc2)nc2ccccc21`: 28.6% (inactive).
Under `CC1=C(CCC=O)C2=C(C)C3(CC3)[C@@](C)(O)C(=O)C2=C1` stands -99.3% (active); under `CC[C@]12C=CCN3CC[C@@]4(c5ccc(OC)cc5N(C)[C@H]4[C@@](O)(C(=O)OC)[C@@H]1OC(=O)CCCC[P+](C1CCCCC1)(C1CCCCC1)C1CCCCC1)[C@@H]32`, -86.5% (active).
Next, `CC1=C(COCCOC(=O)c2ccc(S(=O)(=O)F)cc2)C2=C(C)C3(CC3)[C@@](C)(O)C(=O)C2=C1`: -63.6% (active); `CC1=C(CCC=NNC(N)=O)C2=C(C)C3(CC3)[C@@](C)(O)C(=O)C2=C1`: -79.8% (active); `C=CC[Se]C(=O)c1ccc(C(=O)[Se]CC=C)s1`: -70.8% (active).
On to `O=C(/C=C/c1ccccc1Cl)c1nc2ccccc2n1Cc1ccc(F)cc1`, for which the growth was -86.2% (active).
Under `C#CC[Se]C(=O)c1ccc(C(=O)[Se]CC#C)s1` stands 104% (inactive).
Next, `O=C(/C=C/c1cccc(Br)c1)c1nc2ccccc2n1Cc1ccc(Br)cc1`: -53.4% (active); `O=C(/C=C/c1ccc(Cl)cc1Cl)c1nc2ccccc2n1Cc1ccc(F)cc1`: 74% (inactive).
Under `C=CC[Se]C(=O)c1cncc(C(=O)[Se]CC=C)c1` stands -39% (active).
Regarding `COC(=O)C[C@](O)(CCCC(C)C)C(=O)O[C@H]1C(OC)=C[C@@]23CCCN2CCc2cc4c(cc2[C@@H]13)OCO4`, the growth was -24.3% (active).
Under `O=C(/C=C/c1ccco1)c1nc2ccccc2n1Cc1ccc(Br)cc1` stands 56.2% (inactive); under `CC[C@]12C=CCN3CC[C@@]4(c5ccc(OC)cc5N(C)[C@H]4[C@@](O)(C(=O)OC)[C@@H]1OC(=O)CCCC[P+](c1ccc(C)cc1)(c1ccc(C)cc1)c1ccc(C)cc1)[C@@H]32`, -97.8% (active).
Regarding `CC[C@]12C=CCN3CC[C@@]4(c5ccc(OC)cc5N(C)[C@H]4[C@@](O)(C(=O)OC)[C@@H]1OC(=O)CCC[P+](c1ccc(C)cc1)(c1ccc(C)cc1)c1ccc(C)cc1)[C@@H]32`, the growth is -96.6% (active).
Next, `Cc1ccc2[nH]c(=S)n(-c3ccc(F)cc3)c(=O)c2c1`: 101% (inactive).
With `O=C(/C=C/c1ccc(F)cc1)c1nc2ccccc2n1Cc1ccc(F)cc1`, the growth is -15.8% (active).
Next, `COc1ccc(OC)c(/C=C/C(=O)c2nc3ccccc3n2Cc2ccc(F)cc2)c1`: -53% (active).
Next, `CN(C)CCc1cn(C2CCC2)c2cccc(O)c12`: 3.47% (active).
Next, `O=C([Se]C1C=CCCC1)c1ccc(C(=O)[Se]C2C=CCCC2)s1` (stereo not given): -79.4% (active); `CCOC(=O)C1=C(Nc2ccccc2)C(=O)OC12C(=O)Nc1ccccc12` (stereo not given): 107% (inactive); `O=C(/C=C/c1ccc(F)cc1)c1nc2ccccc2n1Cc1ccc(Br)cc1`: -58.4% (active).
As for `O=C(/C=C/c1ccc(Cl)cc1Cl)c1nc2ccccc2n1Cc1ccc(Br)cc1`, the growth is 89.5% (inactive).
Next, `CC12CCC3(CCC(=O)NCCCNc4ccnc5cc(Cl)ccc45)[C@@](C)(OO[C@]3(C)O1)O2`: 33.4% (inactive).
Under `COc1cc2cc(C(=O)N3C[C@@H](CCl)c4c3cc(OC(=O)N3CCN(C)[C@@H]5CSSC[C@H]53)c3ccccc43)[nH]c2c(OC)c1OC` stands -94.8% (active).
For `O=C(/C=C/c1cccc(Br)c1)c1nc2ccccc2n1Cc1ccc(F)cc1`, the growth is 50.6% (inactive).
`CC12OOC(C)(OO1)C2CCC(=O)OCCNc1ccnc2cc(Cl)ccc12` (stereo not given): the growth was 93% (inactive).
Consider `COC(=O)C[C@](O)(CCC(C)C)C(=O)O[C@@H]1C(OC)=C[C@]23CCCN2CCc2cc4c(cc2[C@H]13)OCO4`, for which the growth was -68.8% (active).
Under `COc1cc2cc(C(=O)N3C[C@@H](CCl)c4c3cc(OC(=O)N3CCN(C(=O)CCC(=O)N5CCN(C)CC5)[C@@H]5CSSC[C@@H]53)c3ccccc43)[nH]c2c(OC)c1OC` stands -94.4% (active); under `O=C(/C=C/c1ccco1)c1nc2ccccc2n1Cc1ccc(F)cc1`, 81.8% (inactive).
Next, `CC1=C(C=O)C2=C(C)C3(CC3)[C@@](C)(O)C(=O)C2=C1`: 23.3% (inactive); `COc1ccc(/C=C/C(=O)c2nc3ccccc3n2Cc2ccc(Br)cc2)cc1`: 85.9% (inactive); `CC[C@]12C=CCN3CC[C@@]4(c5ccc(OC)cc5N(C)[C@H]4[C@@](O)(C(=O)OC)[C@@H]1OC(=O)CCC[P+](c1ccc(F)cc1)(c1ccc(F)cc1)c1ccc(F)cc1)[C@@H]32`: -24.1% (active).
Regarding `CC(=O)Oc1ccccc1C(=O)[Se]C(=NC(C)C)NC(C)C`, the growth was -85.5% (active).
Next, `COc1cc2cc(C(=O)N3C[C@@H](CCl)c4c3cc(OC(=O)N3CCN(C)[C@@H]5CSSC[C@@H]53)c3ccccc43)[nH]c2c(OC)c1OC`: -62.6% (active).
For `CC12OOC(C)(OO1)C2CCC(=O)NCCNc1ccnc2cc(Cl)ccc12` (stereo not given), the growth was 104% (inactive).
Regarding `Cc1c2oc3c(C)ccc(C(=O)N[C@@H]4C(=O)N[C@H](C(C)C)C(=O)N5CCC[C@H]5C(=O)N(C)CC(=O)N(C)[C@@H](C(C)C)C(=O)OC4C)c3nc-2c(C(=O)N[C@@H]2C(=O)N[C@H](C(C)C)C(=O)N3CC(=O)C[C@H]3C(=O)N(C)CC(=O)N(C)[C@@H](C(C)C)C(=O)OC2C)c(N)c1=O` (stereo not given in full), the growth is -27.8% (active).
